Measured values reported in PubChem BioAssay (Tox21).
Results filed as inconclusive are left out. Entries that show only a call come without a potency. The source made the active and inactive calls. The call rests on the fitted dose curve; in most records, active means well fitted cell-killing curve with a large enough effect in the repeat runs; inconclusive means weak or mixed curves; inactive means flat fitted curve, though single readings scatter.

Test: qHTS assay to identify small molecule antagonists of the TGF-beta/Smad signaling pathway - cell viability counter screen (AID 1346824); further: nearly all actives have a fitted effect of over 50% in size
Settings: SBE-bla HEK293T viability, CellTiter-Glo luminescence; series mostly up to 76.8 µM
Source text: U.S. Tox21 Program National Center for Advancing Translational Sciences [NCATS] NIH Chemical Genomics Center [NCGC] U.S. Environmental Protection Agency [EPA] National Institutes of Environmental Health Sciences [NIEHS] National Toxicology Program [NTP] U.S. Food and Drug Administration [FDA] Tox21 Assay Overview: Transforming growth factor beta (TGF-beta) superfamily consists of a large number of structurally related dimeric proteins that act as hormones or local mediators in regulating a wide range of biological functions. This superfamily includes TGF-betas themselves, the bone morphogenetic proteins (BMPs) and the activins. These ligands induce oligomerization of serine/threonine receptor kinases and phosphorylate the cytoplasmic signaling molecules of Smad protein family. CellSensor SBE-bla HEK 293T cell line (Life Technologies, Carlsbad, CA), responsive to TGF-beta was used to screen Tox21 10K compound library for identification of agonists/antagonists of the Smad signaling pathway. This cell line contains a beta-lactamase reporter gene under control of the Smad binding element (SBE) stably integrated into HEK 293T cells. Also cytotoxicity of the compounds was tested in parallel by measuring the cell viability using CellTiter-Glo assay system in the same wells.
Tox21 Assay Protocol Summary: SBE-bla HEK 293T cells were dispensed at 4,000/well in 5 uL of assay medium into black wall/clear-bottom 1536-well plates using a Multidrop Combi (ThermoFisher Scientific, Waltham, MA) dispenser. After the assay plates were incubated at 37 C and 5% CO2 for an overnight, 23 nL of compounds dissolved in DMSO, positive controls or DMSO only was transferred to the assay plate by a Pintool station (Kalypsys, San Diego, CA). Compound transfer was followed by the addition of 1 uL of 0.25 ng/mL TGF-beta1 or assay buffer using two separate tips of Flying Reagent Dispenser (FRD, Aurora Discovery, San Diego, CA). The assay plates were incubated at 37 C and 5% CO2 for 5 hr. One uL of LiveBLAzer B/G FRET substrate (Life Technologies) was added using a Flying Reagent Dispenser (FRD, Aurora Discovery, San Diego, CA) and the plates were incubated at room temperature for 2 hr. Fluorescence intensity (405 nm excitation, 460 nm and 530 nm emissions) was measured using an Envision plate reader (PerkinElmer, Shelton, CT). For cytotoxicity read, 4 uL of CellTiter-Glo reagent (Promega Corporation, Madison, WI) was added to each well of the assay plates using FRD. After 30 min incubation at room temperature, the luminescence intensity was measured using ViewLux plate reader (PerkinElmer).

For `C[C@H]1C[C@@H]2[C@H]([C@@H](O)C[C@@]3(C)[C@H]2CC[C@]3(O)C(=O)CO)[C@@]2(C)C=CC(=O)C=C12`, which Potency is on record?
The Potency was “inactive”.

Which Potency does the source give for `CCCCCOC(C)=O` here?
The Potency was “inactive”.

With `OCCOCCOCCO` as the compound, how does the Potency read?
The Potency was “inactive”.

With `CC1CCC2CC1C2(C)C` (stereo not given) as the compound, how does the Potency read?
Its Potency is “inactive”.

With `COc1cc(Cc2cnc(N)nc2N)cc(OC)c1OC` as the compound, how does the Potency read?
The Potency was “inactive”.

For `C/C=C1/CC2C=CC1C2` (stereo not given), which Potency is on record?
The Potency was “inactive”.

With `CCCCCCCCCCCCS` as the compound, how does the Potency read?
The Potency was “inactive”.

For `COc1ccc(Cl)cc1C(=O)NCCc1ccc(S(=O)(=O)NC(=O)NC2CCCCC2)cc1`, which Potency is on record?
Its Potency is “inactive”.

With `CCCCN(CCCC)CCCC` as the compound, how does the Potency read?
The Potency was “inactive”.

Which Potency does the source give for `O=P(OC(CCl)CCl)(OC(CCl)CCl)OC(CCl)CCl` here?
The Potency was “inactive”.

For `O=S(=O)(O)c1ccc2ccccc2c1`, which Potency is on record?
The Potency was “inactive”.

For `CC1=CC(=O)NS(=O)(=O)O1`, which Potency is on record?
The Potency was “inactive”.

For `COS(C)(=O)=O`, which Potency is on record?
Its Potency is “inactive”.

Which Potency does the source give for `NNc1nncc2ccccc12` here?
The Potency was “inactive”.

With `CCC(O)OCCCOC` (stereo not given) as the compound, how does the Potency read?
The Potency was “inactive”.

Which Potency does the source give for `Cc1cnc(C(=O)NCCc2ccc(S(=O)(=O)NC(=O)NC3CCCCC3)cc2)cn1` here?
The Potency was “inactive”.

For `c1ccc2scnc2c1`, which Potency is on record?
The Potency was “inactive”.

Which Potency does the source give for `CC1=CCC2CC1C2(C)C` (stereo not given) here?
The Potency was “inactive”.

With `CC(=O)Nc1ccccc1` as the compound, how does the Potency read?
The Potency was “inactive”.

Which Potency does the source give for `CCCC(C)=O` here?
Its Potency is “inactive”.

With `C=C(C)C(=O)OCCOCCOCCOC(=O)C(=C)C` as the compound, how does the Potency read?
Its Potency is “inactive”.

Which Potency does the source give for `CC(O)COCC(C)O` (stereo not given) here?
Its Potency is “inactive”.

Which Potency does the source give for `CC(=O)Nc1cccc(O)c1` here?
Its Potency is “inactive”.

Which Potency does the source give for `COc1ccc(Nc2ccccc2)c(C)c1` here?
Its Potency is “inactive”.

Which Potency does the source give for `OCCOCCN1CCN(C2=Nc3ccccc3Sc3ccccc32)CC1` here?
The Potency was “inactive”.

For `OCc1cccnc1`, which Potency is on record?
Its Potency is “inactive”.

Which Potency does the source give for `c1ccc(OCCOc2ccccc2)cc1` here?
The Potency was “inactive”.

Which Potency does the source give for `Nc1ccccc1[N+](=O)[O-]` here?
Its Potency is “inactive”.

With `Cc1occc(=O)c1O` as the compound, how does the Potency read?
The Potency was “inactive”.

With `Cc1cccc(O)c1` as the compound, how does the Potency read?
Its Potency is “inactive”.

For `CC(C)c1ccc(S(=O)(=O)O)cc1`, which Potency is on record?
The Potency was “inactive”.

For `O=C1CCC(N2C(=O)c3ccccc3C2=O)C(=O)N1` (stereo not given), which Potency is on record?
The Potency was “inactive”.

With `O=C(O)CC(C(=O)O)C(CC(=O)O)C(=O)O` (stereo not given) as the compound, how does the Potency read?
The Potency was “inactive”.

With `CCCCC(CC)COC(=O)C(C#N)=C(c1ccccc1)c1ccccc1` (stereo not given) as the compound, how does the Potency read?
Its Potency is “inactive”.

For `Cc1cc(C)c(C)cc1C`, which Potency is on record?
Its Potency is “inactive”.

For `C=C(C)C(=O)Nc1ccc(Cl)c(Cl)c1`, which Potency is on record?
Its Potency is “inactive”.

For `CC(C)(N)CO`, which Potency is on record?
Its Potency is “inactive”.

Which Potency does the source give for `O=[N+]([O-])c1ccc(/C=C/c2ccc([N+](=O)[O-])cc2S(=O)(=O)O)c(S(=O)(=O)O)c1` here?
Its Potency is “inactive”.

Which Potency does the source give for `O=C(O)c1ccccc1C(c1ccc(O)cc1)c1ccc(O)cc1` here?
The Potency was “inactive”.

With `O=C(OCCOCCOC(=O)c1ccccc1)c1ccccc1` as the compound, how does the Potency read?
Its Potency is “inactive”.
